PubChem BioAssay
Active and inactive are the calls of the source. Unless noted, no rule for the calls is given here.

Tests used:
[1] = tested on: Wnt5a (protein binding on small-molecule microarray); test: Wnt5a binders on small-molecule microarray, primary screen, biophysical, 635/667 nm fluorescence (AID 1142); settings: 635 nm fluorescence, higher = more signal;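 also: fluorescence read at 667 nm with signal to noise per printed feature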
[2] = cell viability in Huh7 cells, primary screen, cytotoxicity control for HCV replication inhibitor project, CellTiter-Glo luminescence, basal, 48 h (AID 1143); settings: Huh7 HCV replicon, higher = more signal, called active from +8 up or from −8 down;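 also: Huh7 hepatoma cells carrying a hepatitis C replication reporter with no stimulus; test concentration not given here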
[3] = P. aeruginosa biofilm formation inhibitors, primary screen, PAO1 strain, BacTiter-Glo luminescence, LB-PBS (AID 1144); settings: 12 h, higher = more signal
[4] = CREB reporter modulators without forskolin, primary screen, cell-based, PC12, CRE-LacZ reporter, unstimulated (AID 1145); settings: no forskolin, luminescence, 4.5 h, higher = more signal, called active from +8 up or from −8 down
[5] = CREB reporter modulators under forskolin, primary screen, cell-based, PC12, CRE-LacZ reporter, forskolin-stimulated (AID 1146); settings: luminescence, 4.5 h, higher = more signal, called active from +8 up or from −8 down;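 also: PC12 cells with 6xCRE LacZ reporter stimulated by forskolin 10 µM; beta-galactosidase reporter signal reflecting CREB driven transcription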
[6] = biological target: Streptavidin (Streptomyces avidinii) (UniProt P22629); test: streptavidin binders on small-molecule microarray, primary screen, artefact control for SMM compound annotation, biophysical, 635/667 nm fluorescence (AID 1147); settings: streptavidin binding, higher = more signal;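 also: signal reflects streptavidin binding to arrayed compounds as a control protein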
Sequence of Streptavidin (Streptomyces avidinii) (P22629 whole entry, looked up): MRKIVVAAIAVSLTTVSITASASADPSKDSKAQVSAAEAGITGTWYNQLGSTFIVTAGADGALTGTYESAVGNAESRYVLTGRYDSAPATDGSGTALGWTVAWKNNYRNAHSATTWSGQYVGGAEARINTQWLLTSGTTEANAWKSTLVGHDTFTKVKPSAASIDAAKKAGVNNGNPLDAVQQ

[7] = small-molecule binders of probe aInhba, primary screen, biochemical, small-molecule microarray, 635/667 nm fluorescence (AID 1148); settings: higher = more signal;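 also: score merges 667nm spot fluorescence with signal-to-noise for antibody binding to printed compounds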
Torsin-1A (Homo sapiens) [8] = biological target: Torsin-1A (Homo sapiens) (UniProt O14656); test: torsin A binders from cell lysate, primary screen, small-molecule microarray, wild-type, 635/667 nm (AID 1149); settings: COS7 hTOR1A-WT lysate, 635 nm fluorescence, higher = more signal
Sequence of Torsin-1A (Homo sapiens) (O14656 whole entry, looked up): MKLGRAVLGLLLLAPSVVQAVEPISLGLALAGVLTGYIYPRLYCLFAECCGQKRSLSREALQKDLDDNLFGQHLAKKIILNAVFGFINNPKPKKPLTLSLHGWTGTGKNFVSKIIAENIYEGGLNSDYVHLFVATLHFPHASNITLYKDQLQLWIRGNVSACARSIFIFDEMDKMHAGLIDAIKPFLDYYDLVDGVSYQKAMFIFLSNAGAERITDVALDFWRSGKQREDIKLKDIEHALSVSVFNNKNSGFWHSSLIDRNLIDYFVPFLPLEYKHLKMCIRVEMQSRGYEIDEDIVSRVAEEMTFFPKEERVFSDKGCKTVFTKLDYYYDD

Torsin-1A (Homo sapiens) [9] = biological target: Torsin-1A (Homo sapiens) (UniProt O14656); test: small-molecule binders of mutant TOR1A in lysate, primary screen, cell lysate, small-molecule microarray, COS7 lysate, 635/667 nm fluorescence (AID 1150); settings: COS7 hTOR1A mutant lysate, 635 nm fluorescence, higher = more signal;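 also: score pools 667 nm emission and signal to noise measuring lysate protein binding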
[10] = tested on: Sonic hedgehog protein (Shh); test: small-molecule binders of Shh protein, primary screen, biochemical, small-molecule microarray, 635/667 nm fluorescence (AID 1151); settings: small-molecule microarray binding, 635 nm fluorescence; higher = more signal;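 also: Shh protein binding to compounds spotted on small-molecule microarray slides; score combines spot fluorescence intensity with signal-to-noise across triplicate slides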
[11] = E. coli DRC41 culture turbidity changes, primary screen, E. coli filamentation inducer project, strain DRC41, OD650, 48 h (AID 1152);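 also: E. coli MC1000 strain DRC41 lacking acrAB efflux pump and sulA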; settings: E. coli DRC41 (acrAB sulA), higher = more signal, called active from +8 up or from −8 down
[12] = small-molecule binders of probe aLefty1, primary screen, biochemical, small-molecule microarray, 635/667 nm fluorescence (AID 1153); settings: higher = more signal;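 also: score merges spot fluorescence with signal-to-noise ratio from the scanned slide images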
[13] = PSAC antagonists in infected red cells, primary screen, cell-based, P. falciparum Indochina, OD700, 1 h (AID 1154); settings: P. falciparum Indochina infected RBC osmotic lysis, higher = more signal, called active from +8 up or from −8 down
[14] = PSAC antagonists in infected red cells, primary screen, cell-based, P. falciparum Indochina, OD700, 2 h (AID 1155);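 also: lysis reports solute entry through the parasite surface anion channel PSAC; channel blockers reduce lysis of infected cells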; settings: P. falciparum Indochina infected erythrocytes, osmotic lysis OD700; higher = more signal, called active from +8 up or from −8 down
[15] = osmotic lysis modulators in infected erythrocytes, primary screen, PSAC antagonist project, cell-based, P. falciparum Indochina, OD700, 3 h (AID 1156); settings: higher = more signal, called active from +8 up or from −8 down
[16] = PSAC antagonists in infected red cells, primary screen, cell-based, P. falciparum Indochina, OD700, 18 h (AID 1157); settings: P. falciparum Indochina infected erythrocytes, osmotic lysis OD700, 18 h; higher = more signal, called active from +8 up or from −8 down
[17] = modulators of S6 phosphorylation in cells, primary screen, cell-based, A549, cytoblot, luminescence, serum-stimulated (AID 1158); settings: A549 phospho-S6 cytoblot, 5 h, higher = more signal;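 also: serum-stimulated A549 lung adenocarcinoma cells; signal is phosphorylated S6 detected by cytoblot immunostaining with HRP secondary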
[18] = biological target: NADPH oxidase 2 (Homo sapiens) (UniProt P04839); test: NOX2-dependent H2O2 signal modulators, primary screen, NOX inhibitor project, cell-based, HEK293-NOX2, PMA-stimulated, Amplex Red fluorescence (AID 1159); settings: 45 min, higher = more signal, called active from +8 up or from −8 down; also: test concentration not given here
Sequence of NADPH oxidase 2 (Homo sapiens) (P04839 whole entry, looked up): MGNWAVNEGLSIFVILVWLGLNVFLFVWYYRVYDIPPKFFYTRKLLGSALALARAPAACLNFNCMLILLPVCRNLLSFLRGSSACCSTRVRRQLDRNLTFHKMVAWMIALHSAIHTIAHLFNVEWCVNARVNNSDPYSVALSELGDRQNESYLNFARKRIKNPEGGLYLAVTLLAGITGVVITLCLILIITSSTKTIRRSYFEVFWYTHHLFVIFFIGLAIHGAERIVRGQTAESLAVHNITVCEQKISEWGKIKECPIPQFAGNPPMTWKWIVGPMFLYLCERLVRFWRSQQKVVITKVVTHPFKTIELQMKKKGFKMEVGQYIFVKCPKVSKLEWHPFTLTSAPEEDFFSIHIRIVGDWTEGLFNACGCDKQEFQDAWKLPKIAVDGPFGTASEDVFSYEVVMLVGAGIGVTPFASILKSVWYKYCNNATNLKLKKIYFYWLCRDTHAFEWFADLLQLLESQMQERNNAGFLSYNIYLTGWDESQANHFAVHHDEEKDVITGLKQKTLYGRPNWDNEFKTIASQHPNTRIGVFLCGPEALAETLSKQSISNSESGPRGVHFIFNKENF

[19] = biological target: NADPH oxidase 4 (Homo sapiens) (UniProt Q9NPH5); test: NOX4-dependent H2O2 signal modulators, primary screen, NOX inhibitor project, cell-based, HEK293-NOX4, tetracycline-induced, Amplex Red fluorescence (AID 1160); settings: 45 min, higher = more signal, called active from +8 up or from −8 down
Sequence of NADPH oxidase 4 (Homo sapiens) (Q9NPH5 whole entry, looked up): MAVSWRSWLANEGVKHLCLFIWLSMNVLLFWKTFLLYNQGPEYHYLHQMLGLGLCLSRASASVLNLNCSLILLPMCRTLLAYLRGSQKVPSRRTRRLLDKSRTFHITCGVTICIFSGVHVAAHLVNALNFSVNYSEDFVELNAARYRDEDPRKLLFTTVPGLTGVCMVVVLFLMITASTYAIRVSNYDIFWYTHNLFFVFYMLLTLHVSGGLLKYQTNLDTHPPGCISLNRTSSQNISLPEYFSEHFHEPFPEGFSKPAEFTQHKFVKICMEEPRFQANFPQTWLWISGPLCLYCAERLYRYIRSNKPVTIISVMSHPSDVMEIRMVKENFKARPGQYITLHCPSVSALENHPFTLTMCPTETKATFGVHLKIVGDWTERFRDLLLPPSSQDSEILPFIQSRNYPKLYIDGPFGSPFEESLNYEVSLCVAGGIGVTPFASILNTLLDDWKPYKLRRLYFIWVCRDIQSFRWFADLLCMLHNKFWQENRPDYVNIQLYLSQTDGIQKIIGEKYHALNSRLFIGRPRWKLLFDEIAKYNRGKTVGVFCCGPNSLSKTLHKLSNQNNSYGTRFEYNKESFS

[20] = biological target: NADPH oxidase 5 (Homo sapiens) (UniProt Q96PH1); test: NOX5-dependent H2O2 signal modulators, primary screen, NOX inhibitor project, cell-based, HEK293-NOX5, Amplex Red fluorescence (AID 1161); settings: HEK293-NOX5, ionomycin, 45 min, higher = more signal
Sequence of NADPH oxidase 5 (Homo sapiens) (Q96PH1 whole entry, looked up): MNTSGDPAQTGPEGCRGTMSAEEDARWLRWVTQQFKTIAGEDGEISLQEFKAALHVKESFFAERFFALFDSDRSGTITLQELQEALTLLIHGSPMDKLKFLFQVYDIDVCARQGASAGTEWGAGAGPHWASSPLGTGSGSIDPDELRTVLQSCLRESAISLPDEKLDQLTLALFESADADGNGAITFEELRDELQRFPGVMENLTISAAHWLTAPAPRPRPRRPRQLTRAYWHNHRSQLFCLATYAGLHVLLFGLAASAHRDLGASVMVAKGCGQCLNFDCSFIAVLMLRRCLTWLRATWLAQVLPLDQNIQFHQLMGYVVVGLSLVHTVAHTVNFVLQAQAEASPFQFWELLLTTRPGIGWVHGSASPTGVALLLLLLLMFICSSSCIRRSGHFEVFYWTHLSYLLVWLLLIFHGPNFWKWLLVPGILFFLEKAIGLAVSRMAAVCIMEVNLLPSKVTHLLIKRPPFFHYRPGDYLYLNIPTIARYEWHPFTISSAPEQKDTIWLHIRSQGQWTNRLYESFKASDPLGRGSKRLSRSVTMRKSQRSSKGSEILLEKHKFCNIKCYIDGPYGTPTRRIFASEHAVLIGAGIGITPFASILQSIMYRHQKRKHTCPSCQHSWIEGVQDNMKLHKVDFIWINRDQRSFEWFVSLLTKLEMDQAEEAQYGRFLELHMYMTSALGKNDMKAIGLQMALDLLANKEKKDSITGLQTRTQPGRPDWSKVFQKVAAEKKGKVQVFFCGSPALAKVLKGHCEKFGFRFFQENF

Row | SMILES | composite z-score [1] | z-score [2] | z-score [3] | z-score [4] | z-score [5] | composite z-score [6] | composite z-score [7] | composite z-score (Torsin-1A (Homo sapiens) [8]) | composite z-score (Torsin-1A (Homo sapiens) [9]) | composite z-score [10] | z-score [11] | composite z-score [12] | z-score [13] | z-score [14] | z-score [15] | z-score [16] | z-score [17] | z-score [18] | z-score [19] | z-score [20]
1 | CCOC(=O)CCN1C(=O)[C@H]2[C@H]3[C@H](O)[C@H](O)CC(=NOCC=C(C)CCC=C(C)C)[C@H]3CC[C@H]2C1=O | 0.0888 | -0.148 (inactive) | 1.18 (inactive) | 0.153 (inactive) | 0.462 (inactive) | 0.344 | 0.12 | 0.703 | 0.355 | -0.423 | 1.04 (inactive) | 0.148 | 1.09 (inactive) | 0.887 (inactive) | 1.25 (inactive) | 0.378 (inactive) | 0.199 | -4.23 (inactive) | 0.943 (inactive) | 0.546
2 | CCN1C(=O)[C@H]2[C@H]3[C@H](O)[C@H](O)CC(=NOC[C@@H](O)COCc4ccco4)[C@H]3CC[C@H]2C1=O | -0.13 | 0.337 (inactive) | -0.388 (inactive) | -0.926 (inactive) | -0.541 (inactive) | -1.09 | -0.241 | 3.04 | 2.87 | 1.97 | 0.537 (inactive) | -0.22 | -0.392 (inactive) | -0.025 (inactive) | -0.468 (inactive) | 0.108 (inactive) | -0.18 | -7.58 (inactive) | 0.0462 (inactive) | 0.262
3 | O=C1[C@H]2[C@H]3[C@H](O)[C@H](O)CC(=NOCc4ccccc4)[C@@H]3CC[C@H]2C(=O)N1c1cccc(Oc2ccccc2)c1 | -0.0001 | -0.558 (inactive) | 1.31 (inactive) | -0.658 (inactive) | 0.0169 (inactive) | 0.0831 | -0.024 | 0.186 | 0.0495 | 1.03 | 1.16 (inactive) | 0.082 | 2.88 (inactive) | 1.72 (inactive) | 1.19 (inactive) | 0.845 (inactive) | -0.116 | -1.11 (inactive) | 0.735 (inactive) | -1.18
4 | COC(=O)[C@H](C)NC(=O)CCC1CC(OC(=O)NCc2cccc3ccccc23)CC2(CCCC(COC(=O)NCc3ccccc3)O2)O1 (stereo not given in full) | 0.276 | -1.12 (inactive) | -1.33 (inactive) | -0.437 (inactive) | 0.0493 (inactive) | 0.777 | 0.0901 | 0.283 | 0.542 | 1.07 | -0.249 (inactive) | 0.378 | 0.385 (inactive) | -0.254 (inactive) | 0.0409 (inactive) | 0.0533 (inactive) | 0.362 | 1.42 (inactive) | 0.73 (inactive) | 1.06
5 | CC(C)(C)N1C(=O)[C@H]2[C@@H]3C(=CC[C@H]2C1=O)C(=O)[C@H]1O[C@H]1[C@H]3O | -0.264 | -6.85 (inactive) | 0.652 (inactive) | -0.748 (inactive) | -3.08 (inactive) | -0.5 | -0.127 | 1.84 | -0.0252 | 0.981 | -0.537 (inactive) | -0.328 | -0.23 (inactive) | -1.7 (inactive) | 0.0794 (inactive) | -2.24 (inactive) | 0.495 | -0.593 (inactive) | -0.168 (inactive) | 1.22
6 | CON=C1c2cc(OC)ccc2O[C@H](c2cccc(OC)c2)[C@H]1O | -0.038 | -3.45 (inactive) | -0.243 (inactive) | -0.0731 (inactive) | -0.206 (inactive) | 0.431 | -0.016 | 0.195 | 0.517 | 0.755 | 0.788 (inactive) | -0.0061 | 3.04 (inactive) | 0.72 (inactive) | -0.241 (inactive) | 0.245 (inactive) | 0.686 | -0.837 (inactive) | -0.406 (inactive) | -0.175
7 | COc1ccc(OC[C@@H](CO)OC)cc1 | 0.131 | 0.314 (inactive) | 0.86 (inactive) | 0.562 (inactive) | 0.17 (inactive) | 0.495 | -0.0962 | 0.373 | 0.304 | 0.577 | 0.261 (inactive) | -0.145 | -0.578 (inactive) | -0.348 (inactive) | -0.566 (inactive) | -0.389 (inactive) | -0.51 | 0.712 (inactive) | 0.422 (inactive) | 0.133
8 | O=C1C[C@@H](O)[C@@H](O)[C@@H]2[C@@H]3C(=O)N(C4CCCCC4)C(=O)[C@@H]3CC[C@@H]12 | 0.0446 | 0.0366 (inactive) | 0.749 (inactive) | -0.0223 (inactive) | -0.393 (inactive) | 0.148 | -0.145 | -0.0977 | 0.311 | 0.684 | -0.348 (inactive) | -0.395 | 0.733 (inactive) | 0.14 (inactive) | 0.265 (inactive) | -0.0387 (inactive) | -0.604 | -0.0439 (inactive) | 0.468 (inactive) | 0.0192
9 | CC(C)=CCCC(C)=CCON=C1C[C@@H](O)[C@@H](O)[C@@H]2[C@@H]3C(=O)N(Cc4ccc5c(c4)OCO5)C(=O)[C@@H]3CC[C@@H]12 | -0.0188 | -0.292 (inactive) | 0.73 (inactive) | 0.252 (inactive) | 0.217 (inactive) | 1.19 | -0.0791 | 1.01 | 0.606 | 0.816 | 0.253 (inactive) | 0.0315 | 31.3 (active) | 5.69 (inactive) | 2.24 (inactive) | 1.46 (inactive) | -0.274 | -1.3 (inactive) | -0.0437 (inactive) | -2.6
